Calls of active or inactive are those of the source. The calls were made as follows: active = hit-call score of the fitted dose curve at least 0.9, where 1 is the maximum; inactive = score below 0.9.
Assays:
[1] = ATG_GLI_CIS: Attagene CIS-FACTORIAL HepG2 Assay for human Zinc Finger Protein GLI1 (AID 2282945); settings: HepG2, Attagene cis-factorial reporter mRNA, GLI element; actives raise or lower the signal
Method in brief: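 Bidirectional curve fits relative to DMSO, using reporter mRNA levels from RT-PCR plus capillary electrophoresis. Cells were HepG2 transiently carrying cis-regulated reporter constructs, harvested 24 h after dosing.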

[2] = biological target: Bile acid receptor (Homo sapiens) (UniProt Q96RI1); assay: ATG_IR1_CIS: Attagene CIS-FACTORIAL HepG2 Assay for human Nuclear Receptor Subfamily 1 Group H Member 4 (NR1H4), IR1 submotif (AID 2282946); settings: IR1 reporter transcription, actives raise or lower the signal
Method in brief: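 HepG2 cells transiently transfected with multiplexed cis-element reporter units read endogenous transcription factor activity. After 24 h compound exposure, reporter mRNA was quantified by RT-PCR, fluorescent labelling, HpaI digestion and capillary electrophoresis; bidirectional fitting versus DMSO baseline.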

[3] = ATG_GRE_CIS: Attagene CIS-FACTORIAL HepG2 Assay for human Glucocorticoid Response Elements (GRE) (AID 2282947); settings: HepG2 GRE cis-reporter, Attagene multiplex mRNA; actives raise or lower the signal
Method in brief: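 Multiplexed cis-reporter mRNA induction, HepG2, 24 h post-dose. RT-PCR, FAM-labelled, HpaI-digested amplicons by CE. Bidirectional fit vs DMSO.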

[4] = ATG_ISRE_CIS: Attagene CIS-FACTORIAL HepG2 Assay for human Interferon Regulatory Factor 1 (IRF1) binding to an Interferon-Stimulated Response Element (ISRE) (AID 2282948); settings: HepG2 ISRE cis-reporter (Attagene), mRNA transcription readout; actives raise or lower the signal
Method in brief: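 Uses HepG2 liver cells transfected with cis-regulated reporters and measures mRNA 24 h post-dosing through RT-PCR, primer-extension labelling and capillary electrophoresis, with DMSO as negative control.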

[5] = ATG_M_32_CIS: Attagene CIS-FACTORIAL HepG2 Assay for M32 Transcription Factor (Internal Marker) (AID 2282949); settings: HepG2 Attagene cis-factorial M32 reporter, mRNA; actives raise or lower the signal;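 also: background control marker of the multiplexed CIS panel rather than a real target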
Method in brief: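 Transient MRTU transfection of HepG2; 24 h compound treatment; TriZol RNA, oligo(dT) RT, reporter PCR, 6-FAM primer extension, HpaI cut, CE. Gain/loss of signal vs DMSO.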

[6] = ATG_M_06_CIS: Attagene CIS-FACTORIAL HepG2 Assay for M06 Transcription Factor (Internal Marker) (AID 2282950); settings: HepG2 Attagene CIS-FACTORIAL M06 internal marker reporter; actives raise or lower the signal
Method in brief: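 Internal background marker within multiplexed cis-reporter HepG2 system. Cells transiently transfected, dosed 24 h; reporter mRNA measured by RT-PCR, HpaI digestion and capillary electrophoresis. Bidirectional fit relative to DMSO.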

[7] = biological target: Hypoxia-inducible factor 1-alpha (Homo sapiens) (UniProt Q16665); assay: ATG_HIF1a_CIS: Attagene CIS-FACTORIAL HepG2 Assay for human Hypoxia Inducible Factor 1 (HIF1A) (AID 2282951); settings: HepG2 Attagene cis-factorial HIF1a reporter transcription; actives raise or lower the signal
Method in brief: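 Activity is fitted in both directions relative to DMSO. Reporter transcripts are read by RT-PCR, fluorescent primer extension and capillary electrophoresis after 24 h chemical treatment. The cells are HepG2 carrying transiently transfected cis-element-driven reporter units responding to endogenous factors.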

[8] = biological target: Hepatocyte nuclear factor 6 (Homo sapiens) (UniProt Q9UBC0); assay: ATG_HNF6_CIS: Attagene CIS-FACTORIAL HepG2 Assay for human Hepatocyte Nuclear Factor 6 (HNF6) (AID 2282952); settings: HepG2 Attagene cis-factorial HNF6 reporter transcription; actives raise or lower the signal
Method in brief: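 Twenty-four-hour chemical treatment of reporter-transfected HepG2 cells precedes RNA isolation, DNase-treated reverse transcription and PCR of reporter sequences. Labelled fragments are sized by capillary electrophoresis and fitted bidirectionally versus DMSO.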

[9] = biological target: Heat shock factor protein 1 (Homo sapiens) (UniProt Q00613); assay: ATG_HSE_CIS: Attagene CIS-FACTORIAL HepG2 Assay for human Heat Shock Transcription Factor 1 (HSE) (AID 2282953); settings: HepG2 HSE cis-reporter, Attagene RNA transcription; actives raise or lower the signal
Method in brief: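 HepG2 cells transfected with cis-promoter reporter units sensing endogenous transcription factor activity; reporter mRNA quantified 24 h post-dose by RT-PCR and capillary electrophoresis of 6-FAM-labelled products. Bidirectional fitting against DMSO.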

[10] = ATG_PBREM_CIS: Attagene CIS-FACTORIAL HepG2 Assay for human Phenobarbital-responsive Enhancer Module (PBREM) (AID 2282955); settings: HepG2 PBREM cis-reporter, Attagene multiplexed transcription; actives raise or lower the signal
Method in brief: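 Endogenous transcription factor activity was read from reporter transcripts in transiently transfected human HepG2 liver cells after 24 h dosing. RT-PCR products were fluorescently labelled, HpaI-cut and sized by capillary electrophoresis; activity fitted bidirectionally against DMSO baseline.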

[11] = ATG_PXRE_CIS: Attagene CIS-FACTORIAL HepG2 Assay for human Pregnane X Receptor Element (PXRE) (AID 2282957); settings: HepG2 Attagene CIS-FACTORIAL PXRE reporter, mRNA; actives raise or lower the signal
Method in brief: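 Bidirectional activity, baselined to DMSO, derived from reporter mRNA fluorescence (RT-PCR plus capillary electrophoresis) in HepG2 cells bearing cis-promoter reporter units, 24 h exposure.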

[12] = ATG_PPRE_CIS: Attagene CIS-FACTORIAL HepG2 Assay for human Peroxisome Proliferator-activated Response Element (PPRE) (AID 2282958); settings: HepG2 PPRE cis-element reporter, Attagene transcription factor profiling; actives raise or lower the signal
Method in brief: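 Endogenous PPRE-driven transcription is measured in HepG2 cells carrying transfected multi-reporter constructs. Reporter transcripts are quantified by RT-PCR, HpaI digestion and capillary electrophoresis 24 h after dosing. DMSO baseline, bidirectional fit.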

[13] = ATG_RORE_CIS: Attagene CIS-FACTORIAL HepG2 Assay for human RAR-related Orphan Receptor Element (RORE) (AID 2282959); settings: HepG2 Attagene cis-factorial RORE reporter, mRNA; actives raise or lower the signal
Method in brief: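 RORE reporter transcripts reflecting endogenous factor activity were read after 24 h compound exposure of transfected HepG2 cells, using reverse transcription, PCR, fluorescent labelling and capillary electrophoresis sizing. Gain or loss fitted against DMSO.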

[14] = ATG_Sox_CIS: Attagene CIS-FACTORIAL HepG2 Assay for human SRY-box transcription factor (SOX) (AID 2282960); settings: HepG2 Attagene cis-factorial SOX reporter, mRNA; actives raise or lower the signal
Method in brief: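 Reporter transcripts, measured by RT-PCR and capillary electrophoresis of labelled fragments, report endogenous SOX transcription factor activity. Transiently transfected human HepG2 cells receive chemical for 24 h; changes in either direction are fitted relative to DMSO.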

[15] = biological target: Transcription factor Sp1 (Homo sapiens) (UniProt P08047); assay: ATG_Sp1_CIS: Attagene CIS-FACTORIAL HepG2 Assay for human Specificity Protein 1 (Sp1) (AID 2282961); settings: HepG2 Sp1 cis-reporter transcription, actives raise or lower the signal
Method in brief: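 Read-out is reporter transcript level, measured by RT-PCR and fluorescent capillary electrophoresis after 24 h chemical treatment. System: transiently transfected HepG2 cells reporting endogenous transcription factor activity; gain or loss fitted against DMSO baseline.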

[16] = ATG_SREBP_CIS: Attagene CIS-FACTORIAL HepG2 Assay for human Sterol Regulatory Element Binding (SREBP) (AID 2282962); settings: HepG2 Attagene cis-factorial SREBP reporter, mRNA; actives raise or lower the signal
Method in brief: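 In this cis-format assay, HepG2 liver cells express reporters controlled by promoter elements responsive to native transcription factors. Exposure lasts 24 h; reporter mRNA fluorescence from capillary electrophoresis gives the signal, fitted bidirectionally against DMSO.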

[17] = biological target: Signal transducer and activator of transcription 3 (Homo sapiens) (UniProt P40763); assay: ATG_STAT3_CIS: Attagene CIS-FACTORIAL HepG2 Assay for human Signal Transducer and Activator of Transcription 3 (STAT3) (AID 2282963); settings: HepG2, Attagene cis-factorial STAT3 reporter transcription; actives raise or lower the signal
Method in brief: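 Cis-factorial format: endogenous transcription factors in HepG2 drive transfected reporter units. After 24 h treatment, reporter RNA was reverse-transcribed, amplified, FAM-labelled and HpaI-digested before CE analysis; activity scored in both directions against DMSO.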

[18] = ATG_MRE_CIS: Attagene CIS-FACTORIAL HepG2 Assay for human Metal Responsive Element (MRE) (AID 2282954); settings: HepG2 MRE cis-reporter transcription, Attagene multiplex; actives raise or lower the signal
Method in brief: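 Multiplexed cis-reporter assay in human HepG2 liver cells, 24 h incubation with test chemical. Reporter transcripts measured by RT-PCR and capillary electrophoresis; values from bidirectional curve fitting versus DMSO.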

[19] = ATG_TA_CIS: Attagene CIS-FACTORIAL HepG2 Assay for human TA Basal Promoter (AID 2282964); settings: HepG2 Attagene CIS-factorial TA basal promoter reporter; actives raise or lower the signal
Method in brief: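 HepG2 cells transiently transfected with multiple reporter units under cis promoter elements, reporting endogenous transcription factor activity; this endpoint tracks the TA basal promoter as background control. Reporter mRNA after 24 h dosing measured by RT-PCR/capillary electrophoresis; bidirectional fits versus DMSO.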

[20] = biological target: Paired box protein Pax-6 (Homo sapiens) (UniProt P26367); assay: ATG_Pax6_CIS: Attagene CIS-FACTORIAL HepG2 Assay for human Paired Box 6 (PAX6) (AID 2282956); settings: HepG2 CIS-FACTORIAL PAX6 reporter transcription, RNA readout; actives raise or lower the signal
Method in brief: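 DMSO-referenced bidirectional fits of reporter mRNA fluorescence; HepG2 with transient cis-promoter MRTUs, 24 h post-dose, RT-PCR plus capillary electrophoresis detection.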

Measured: AC50

Sequence of Heat shock factor protein 1 (Homo sapiens) (Q00613 whole entry, looked up): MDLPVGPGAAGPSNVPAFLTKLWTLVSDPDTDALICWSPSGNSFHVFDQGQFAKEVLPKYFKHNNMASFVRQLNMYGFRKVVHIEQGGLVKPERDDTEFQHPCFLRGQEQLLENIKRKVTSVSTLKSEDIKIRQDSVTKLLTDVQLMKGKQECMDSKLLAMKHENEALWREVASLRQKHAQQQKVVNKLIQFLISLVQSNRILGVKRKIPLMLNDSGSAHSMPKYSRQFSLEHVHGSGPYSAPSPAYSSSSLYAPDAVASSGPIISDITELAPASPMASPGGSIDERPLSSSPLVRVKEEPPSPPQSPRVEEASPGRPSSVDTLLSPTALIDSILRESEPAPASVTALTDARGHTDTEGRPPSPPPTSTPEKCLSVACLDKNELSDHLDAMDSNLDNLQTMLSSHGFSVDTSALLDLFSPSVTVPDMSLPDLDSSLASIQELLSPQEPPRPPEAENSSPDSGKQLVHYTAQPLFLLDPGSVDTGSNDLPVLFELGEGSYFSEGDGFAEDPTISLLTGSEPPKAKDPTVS
Sequence of Hepatocyte nuclear factor 6 (Homo sapiens) (Q9UBC0 whole entry, looked up, the tested form may be a part): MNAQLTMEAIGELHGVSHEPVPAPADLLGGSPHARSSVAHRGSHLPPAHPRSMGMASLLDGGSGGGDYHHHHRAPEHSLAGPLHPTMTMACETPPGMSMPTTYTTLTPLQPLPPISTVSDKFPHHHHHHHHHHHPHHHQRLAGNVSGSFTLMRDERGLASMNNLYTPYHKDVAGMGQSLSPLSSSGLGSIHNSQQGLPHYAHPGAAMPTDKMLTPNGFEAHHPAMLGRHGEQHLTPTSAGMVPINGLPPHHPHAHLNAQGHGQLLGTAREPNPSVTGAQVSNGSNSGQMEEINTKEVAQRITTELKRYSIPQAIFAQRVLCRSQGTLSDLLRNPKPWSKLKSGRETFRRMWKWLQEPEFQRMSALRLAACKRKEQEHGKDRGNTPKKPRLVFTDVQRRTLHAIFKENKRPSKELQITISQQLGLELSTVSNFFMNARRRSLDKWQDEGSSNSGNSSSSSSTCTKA
Sequence of Bile acid receptor (Homo sapiens) (Q96RI1 whole entry, looked up): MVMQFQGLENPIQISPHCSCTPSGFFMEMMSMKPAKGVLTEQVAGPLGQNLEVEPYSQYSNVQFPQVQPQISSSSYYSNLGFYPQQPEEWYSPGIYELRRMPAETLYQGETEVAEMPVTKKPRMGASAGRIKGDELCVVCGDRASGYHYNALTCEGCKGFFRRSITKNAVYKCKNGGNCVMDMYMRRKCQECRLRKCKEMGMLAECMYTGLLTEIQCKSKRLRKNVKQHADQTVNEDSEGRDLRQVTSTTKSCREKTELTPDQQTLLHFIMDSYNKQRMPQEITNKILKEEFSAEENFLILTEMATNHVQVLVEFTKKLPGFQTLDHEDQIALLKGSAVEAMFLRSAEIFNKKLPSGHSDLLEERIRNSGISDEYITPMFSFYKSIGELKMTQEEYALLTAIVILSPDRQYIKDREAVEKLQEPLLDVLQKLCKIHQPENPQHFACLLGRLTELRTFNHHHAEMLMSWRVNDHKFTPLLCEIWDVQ
Sequence of Signal transducer and activator of transcription 3 (Homo sapiens) (P40763 whole entry, looked up): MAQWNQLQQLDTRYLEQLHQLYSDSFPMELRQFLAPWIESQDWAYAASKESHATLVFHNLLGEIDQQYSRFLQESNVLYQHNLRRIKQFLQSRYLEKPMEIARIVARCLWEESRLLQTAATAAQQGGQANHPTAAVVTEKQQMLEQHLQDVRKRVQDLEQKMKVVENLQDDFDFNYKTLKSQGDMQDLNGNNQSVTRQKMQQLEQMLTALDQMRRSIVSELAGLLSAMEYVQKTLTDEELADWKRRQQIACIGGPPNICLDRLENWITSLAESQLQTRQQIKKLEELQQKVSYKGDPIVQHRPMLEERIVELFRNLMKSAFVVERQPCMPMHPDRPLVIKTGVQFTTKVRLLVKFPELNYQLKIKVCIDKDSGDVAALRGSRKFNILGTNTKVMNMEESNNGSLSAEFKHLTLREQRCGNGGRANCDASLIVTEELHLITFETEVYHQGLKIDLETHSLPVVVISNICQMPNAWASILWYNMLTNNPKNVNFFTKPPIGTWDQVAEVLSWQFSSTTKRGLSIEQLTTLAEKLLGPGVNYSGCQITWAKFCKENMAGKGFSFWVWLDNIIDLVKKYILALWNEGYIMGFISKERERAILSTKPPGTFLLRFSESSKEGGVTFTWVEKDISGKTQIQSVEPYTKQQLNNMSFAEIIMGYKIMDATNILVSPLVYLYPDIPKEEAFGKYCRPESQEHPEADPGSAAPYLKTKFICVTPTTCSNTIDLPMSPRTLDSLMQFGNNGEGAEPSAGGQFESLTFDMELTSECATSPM
Sequence of Transcription factor Sp1 (Homo sapiens) (P08047 whole entry, looked up): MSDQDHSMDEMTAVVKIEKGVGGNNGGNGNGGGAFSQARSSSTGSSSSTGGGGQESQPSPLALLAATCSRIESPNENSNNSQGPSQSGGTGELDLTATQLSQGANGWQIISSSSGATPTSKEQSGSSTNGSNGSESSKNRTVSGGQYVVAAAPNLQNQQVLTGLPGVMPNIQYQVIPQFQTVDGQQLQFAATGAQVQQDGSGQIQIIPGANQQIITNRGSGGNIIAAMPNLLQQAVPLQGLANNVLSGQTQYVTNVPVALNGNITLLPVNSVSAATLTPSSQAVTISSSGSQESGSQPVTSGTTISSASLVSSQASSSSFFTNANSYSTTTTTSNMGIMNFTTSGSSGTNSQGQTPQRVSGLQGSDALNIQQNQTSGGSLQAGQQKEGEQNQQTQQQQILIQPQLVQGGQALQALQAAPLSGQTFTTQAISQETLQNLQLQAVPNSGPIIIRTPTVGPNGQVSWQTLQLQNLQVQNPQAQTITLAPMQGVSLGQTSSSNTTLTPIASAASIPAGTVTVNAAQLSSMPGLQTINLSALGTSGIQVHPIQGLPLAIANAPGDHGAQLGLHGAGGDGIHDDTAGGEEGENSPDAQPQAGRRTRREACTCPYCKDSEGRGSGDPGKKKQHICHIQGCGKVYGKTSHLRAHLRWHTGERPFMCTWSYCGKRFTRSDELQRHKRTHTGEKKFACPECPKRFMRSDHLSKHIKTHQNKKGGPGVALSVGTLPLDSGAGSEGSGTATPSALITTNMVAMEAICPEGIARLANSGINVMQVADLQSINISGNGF
Sequence of Paired box protein Pax-6 (Homo sapiens) (P26367 whole entry, looked up): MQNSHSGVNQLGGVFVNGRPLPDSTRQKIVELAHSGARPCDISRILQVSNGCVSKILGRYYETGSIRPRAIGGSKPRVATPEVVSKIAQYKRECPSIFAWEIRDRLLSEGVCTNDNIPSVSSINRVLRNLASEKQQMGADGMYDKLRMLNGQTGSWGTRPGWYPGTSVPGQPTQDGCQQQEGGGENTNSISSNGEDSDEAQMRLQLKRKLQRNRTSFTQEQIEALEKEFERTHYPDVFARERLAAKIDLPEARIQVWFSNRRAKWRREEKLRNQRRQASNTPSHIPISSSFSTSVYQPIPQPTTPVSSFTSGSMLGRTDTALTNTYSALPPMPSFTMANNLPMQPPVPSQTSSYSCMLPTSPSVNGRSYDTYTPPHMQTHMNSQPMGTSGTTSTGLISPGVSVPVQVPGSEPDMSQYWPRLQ
Sequence of Hypoxia-inducible factor 1-alpha (Homo sapiens) (Q16665 whole entry, looked up): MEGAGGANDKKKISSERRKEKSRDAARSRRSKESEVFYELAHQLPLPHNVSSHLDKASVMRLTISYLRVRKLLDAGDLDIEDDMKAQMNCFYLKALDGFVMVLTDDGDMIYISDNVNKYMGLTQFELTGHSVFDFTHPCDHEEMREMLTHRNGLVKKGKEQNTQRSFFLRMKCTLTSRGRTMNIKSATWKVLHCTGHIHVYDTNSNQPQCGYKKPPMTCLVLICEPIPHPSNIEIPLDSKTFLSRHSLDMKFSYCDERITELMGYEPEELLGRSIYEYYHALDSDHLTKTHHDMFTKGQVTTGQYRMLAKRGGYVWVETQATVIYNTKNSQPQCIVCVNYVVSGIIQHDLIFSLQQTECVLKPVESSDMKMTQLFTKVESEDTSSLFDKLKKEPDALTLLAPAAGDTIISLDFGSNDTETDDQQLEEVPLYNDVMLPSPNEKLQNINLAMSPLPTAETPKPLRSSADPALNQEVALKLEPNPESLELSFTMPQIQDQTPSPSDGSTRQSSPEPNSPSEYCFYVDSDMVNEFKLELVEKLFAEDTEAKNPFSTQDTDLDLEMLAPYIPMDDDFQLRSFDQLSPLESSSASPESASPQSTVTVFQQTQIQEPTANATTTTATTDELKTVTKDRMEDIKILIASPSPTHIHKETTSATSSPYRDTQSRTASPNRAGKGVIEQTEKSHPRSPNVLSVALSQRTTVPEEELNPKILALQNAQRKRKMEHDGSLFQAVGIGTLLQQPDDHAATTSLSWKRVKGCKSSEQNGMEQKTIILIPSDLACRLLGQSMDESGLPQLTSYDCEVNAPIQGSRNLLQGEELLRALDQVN

CCCCCC/C=C/CCCCCCCC(=O)O
not listed: [18] | [19] | [20]
inactive: all other assays above

O=C1C=CC(=O)N1c1ccccc1
not listed: [7] | [20]
inactive: all other assays above

O=C=Nc1cccc2c(N=C=O)cccc12
active: [11] 1.82 µM
not listed: [7] | [19]
inactive: all other assays above

O=C1c2c(O)ccc(Nc3ccc(CCO)cc3)c2C(=O)c2c([N+](=O)[O-])ccc(O)c21
active: [10] 38.6 µM | [11] 6.06 µM | [12] 24.1 µM | [13] 4.01 µM
not listed: [7]
inactive: all other assays above

Reference: PubChem BioAssay (EPA / NIEHS)
